The supplement of paper PMC6555819

Experiments:
Assay in all cases: PBM binding z-score (relative to random genomic background probes); higher = stronger binding; sequences stand for … in GC…GCGATTGACAGCGTAGAATGAAGG
[1] = test system: RARb homodimer (NR concentration 270 nM)
Procedure, shortened: (§1)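 Regression normalization was applied to scanned fluorescence from custom Agilent 4×180K protein-binding microarrays. Before scanning, arrays were incubated 1 h with ligand-free nuclear receptor dimers, and binding was detected with antibodies against each partner (one per run). Binding z-scores use the random background probes as reference.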

[2] = test system: RARg:RXRa (NR concentration 270 nM, RXRa partner concentration 90 nM)
Procedure, shortened: as §1

[3] = test system: RARg homodimer (NR concentration 270 nM)
Procedure, shortened: as §1

[4] = test system: RXRa DBDmut IVT, anti-RXR (DBD mutation: RXRa K156A/R161A, NR concentration 90 nM)
Procedure, shortened: as §1

[5] = test system: RXRa homodimer (NR concentration 180 nM)
Procedure, shortened: as §1

[6] = test system: THRa:RXRa (NR concentration 90 nM, RXRa partner concentration 90 nM)
Procedure, shortened: as §1

[7] = test system: THRa homodimer (NR concentration 90 nM)
Procedure, shortened: as §1

[8] = test system: VDR homodimer (NR concentration 270 nM)
Procedure, shortened: as §1

Sequence | PBM binding z-score [1] | PBM binding z-score [2] | PBM binding z-score [3] | PBM binding z-score [4] | PBM binding z-score [5] | PBM binding z-score [6] | PBM binding z-score [7] | PBM binding z-score [8]
TCTAGTTGGCCAAAGGTCACACACTCGAAATGCG | 5.04 | 6.5 | 6.31 | 1.5 | 7.78 | 3.78 | 1.77 | 2.27
CCGACTGGGGCAAAAGTTACCATACTCAGTACGA | 0.168 | 0.333 | 0.253 | 0.584 | 0.278 | -0.144 | -0.251 | -0.248
CGAACTAGGACAAGGACAGTGAATCTCCGCACGC | 0.532 | 0.083 | 0.606 | 0.343 | 0.0441 | 1.8 | 1.32 | 0.0217
GCTGCTAGGTCAGGTGGGTCAGCTAACGGGTACG | 3.64 | 3.41 | 4.26 | 0.0363 | 2.07 | 2.57 | 0.719 | 0.861
TCTAGTTGATCAAAGGTCACACACTCGAAATGCG | 4.89 | 6.54 | 5.95 | 2.21 | 7.03 | 4.22 | 2.08 | 2.79
AATACTGGGTCATCGTAGGCCAGAGTACGCACAG | 3.24 | 3.52 | 3.91 | 0.934 | 3.11 | 3.85 | 0.749 | 1
ATCTCTAGGTAAAGATGGTTCAGTGAATGCAAAT | -0.0603 | 0.324 | 0.292 | -0.0269 | 0.0778 | 0.592 | 0.0966 | 0.095
CGAACTAGGTCATTGACAGGACTGTGAATAGTAA | 2.4 | 3.66 | 4.03 | 2.31 | 2.35 | 2.49 | 0.524 | 0.706
AATACAGGGTCACTAGGCCAGCGTAGGTACGAAT | 3.58 | 5.12 | 4.78 | 2.81 | 5.29 | 3.48 | 1.43 | 2.28
CTACCTAGGTGAACAAGGTCGTTGATTACTATTC | 1.73 | 1.31 | 0.8 | 1.27 | 1.34 | 2.67 | 1.54 | 2.12
CCTACAGGGCCATCAGGTCATTGATATCAACGTT | 2.75 | 2.63 | 2.35 | 0.562 | 1.63 | 3.26 | 2.79 | 1.45
AATACAGGGTCATCGTAGGCGAGAGTACGCACAG | 3.47 | 5.58 | 4.77 | 3.52 | 6.54 | 4.45 | 1.32 | 3.54
GCTCGTAGGACAAGGTCAGAGCTTTGTCCGTAGA | 2.93 | 2.95 | 3.49 | 0.281 | 2.55 | 2.64 | 0.975 | 0.106
TAGTCTAGGTCATGCGGGCCAGTATAGTGTCGGC | 3.13 | 3.77 | 4.69 | 0.748 | 3.08 | 3.29 | 1.67 | 0.86
CTACCAAGGTGAACAAGGTCGTTCATTACTATTC | 2.93 | 2.18 | 1.75 | 2.32 | 2.27 | 3.56 | 2.2 | 3.38
CGAACGAGGGCATGAGTCGATAGCAAATGCCGAT | 0.648 | 0.901 | 1.41 | 1.99 | 0.869 | 0.888 | -0.267 | 0.974
TCTATTAGTTGATTAGTGCAACCGAAACAGCGGA | 0.0135 | 0.467 | 0.362 | 0.964 | 0.333 | 0.158 | 0.00829 | 0.654
CGTCAAAGTTCTACTAAGGTAACGTAAAGCACGC | 0.428 | 0.172 | 0.53 | 0.53 | 0.138 | 3.7 | 1.49 | 0.165
TCTTGTCGATCAAAGGTTAAGAAAGCCGAAGCCT | 1.49 | 2.01 | 0.765 | 0.676 | 2.43 | 1.33 | -0.0604 | 0.0763
ACTAGCAGGCCAAGTTTGAGTCACTCAAACAAAG | -0.195 | 0.0466 | 0.196 | -0.27 | -0.333 | -0.188 | -0.77 | -0.27
GCTTACGGGTCAAAGGTTATACCATGAATAGAAT | 3.74 | 6.93 | 4.71 | 2.59 | 9.41 | 4.17 | 0.206 | 1.77
TTTAGTTGGTCACGGAGGTCACACACGACGGGTA | 4.52 | 5.05 | 5.2 | 0.387 | 4.87 | 3.75 | 3.15 | 3.7
CGTCCAAGGTCAATGCTAGGTCAGTGCAAGCATT | 5.12 | 7.51 | 6.92 | 3.53 | 5.11 | 4.39 | 3.05 | 3.46
TCTCGGAGGACACGAAAGTTCAGAGCTCGACATC | 3.16 | 2.2 | 3.44 | 1.32 | 1.14 | 2.22 | 0.943 | 2.55
GCTATTAGTTGAAGGGGCAACCGAATGATTCTCG | 0.855 | 0.206 | 0.529 | 0.928 | 0.206 | 0.0187 | -0.194 | 0.212
CCTATTAGTGGACCATAAGGGCAACCGAAGCTCG | 1.53 | 0.433 | 0.657 | 0.115 | 0.31 | 1.38 | 0.862 | 0.415
ACAGACAGGTGAGTGAAGGTAACTCATCTGGACG | -0.00809 | 0.205 | 0.564 | -0.622 | 0.146 | 1.57 | -0.651 | -0.803
TCGAGTAGTTTAGTCGGGGCATTCAGCCAACATA | 0.253 | -0.495 | -0.511 | 0.57 | -0.338 | 0.245 | 0.214 | 0.234
